Growth data for eight molecules are collected here from PubChem BioAssay (NCI).

Test in all cases: NCI-60 one-dose screen, 48 h (100 = growth as untreated, 0 = no growth, -100 = all killed)
The test system of assay [1] is SK-MEL-2 melanoma. The settings on record: 10 µM unless noted.
The test system of assay [2] is EKVX NSCLC. Conditions: 10 µM unless noted.
Assay [3] deals with SN12C renal. The settings on record: 10 µM unless noted.
Assay [4] relates to UO-31 renal. The settings on record: 10 µM unless noted.
Assay [5] deals with TK-10 renal. Conditions: 10 µM unless noted.
Assay [6] relates to ACHN renal. The settings on record: 10 µM unless noted.
The test system of assay [7] is CAKI-1 renal. The settings on record: 10 µM.
The subject of assay [8] is A498 renal. Conditions: 10 µM unless noted.
Assay [9] relates to CCRF-CEM leukemia. Conditions: 10 µM unless noted.
Assay [10] concerns MOLT-4 leukemia. The settings on record: 10 µM unless noted.
For assay [11], the system named is SR leukemia. Conditions: 10 µM unless noted.
The subject of assay [12] is RPMI-8226 leukemia. Conditions: 10 µM unless noted.
Assay [13] has as its system OVCAR-8 ovarian. Conditions: 10 µM unless noted.
The test system of assay [14] is OVCAR-5 ovarian. Conditions: 10 µM unless noted.
The subject of assay [15] is OVCAR-4 ovarian. Conditions: 10 µM unless noted.
The test system of assay [16] is SK-OV-3 ovarian. Conditions: 10 µM unless noted.
In assay [17] the test system is IGROV1 ovarian. The settings on record: 10 µM unless noted.
Assay [18] concerns OVCAR-3 ovarian. The settings on record: 10 µM unless noted.
Assay [19] relates to HS 578T breast. The settings on record: 10 µM unless noted.
Assay [20] relates to NCI/ADR-RES ovarian. The settings on record: 10 µM unless noted.

Compounds without any hit were thinned out: in the full panel of roughly 83,000, 20% have a hit.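 Method: cells in 96-well plates; compound added at one concentration; 48 h incubation; percent growth measured; values under 10 scored active.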 A number with no mark means an inactive call. Active and inactive are the calls of the source.

Consider `Cc1cc(O)c2c(c1)C(=O)C(c1c(C)cc3c(c1O)C(=O)C=CC3=O)=CC2=O`, for which the growth in [1] was 123%; in assay [2], 100%; in assay [3], 74.7%; in [4], -14.9% (active); in [5] it was 14.2%; in assay [6] it was -8.41% (active). Further, the growth is 13.8% in [7]; 122% in assay [8]; 19.3% in assay [9]; 41.4% in assay [10]; 11.1% in assay [11]; 15.2% in assay [12]. Also, the growth in [13] is 82.5%; in assay [14] it was 117%; in assay [15], 86.3%; in assay [16], 89.2%; in assay [17], 108%; in assay [18], 23.4%. The growth is 102% in [19] and 100% in assay [20].

`COc1cc2cc(Oc3ccc(NC(=O)Nc4cc(C(F)(F)F)cc(C(F)(F)F)c4)cc3)c(C)nc2cc1OCCN(C)C`: the growth in assay [1] was 113%; in assay [2], 106%; in [3] it was 100%; in [4] it was 89.5%; in assay [5], 109%; in assay [6] it was 107%. In addition, the growth is 93.4% in [7]; 113% in assay [8]; 110% in assay [9]; 107% in assay [10]; 121% in [11]; 113% in assay [12]. For the same molecule, the growth in assay [13] is 113%; in assay [14], 109%; in [15], 104%; in assay [16] it was 113%; in assay [17], 104%; in assay [18], 120%. Further, the growth in assay [19] is 101%; in assay [20] it was 109%.

For the molecule `COc1cc2cc(Oc3ccc(NC(=O)c4cccc(C(F)(F)F)c4)cc3)c(C)nc2cc1OCCN(C)C`, the growth in [1] is 108%; in assay [2], 83%; in assay [3] it was 84.1%; in assay [4], 84%; in assay [5], 98%; in [6] it was 86.6%. The growth is 75.2% in [7]; 100% in [8]; 41% in assay [9]; 67.1% in [10]; 28.6% in [11]; 73.1% in assay [12]. The growth is 89.8% in assay [13]; 103% in [14]; 80.5% in assay [15]; 108% in assay [16]; 93.2% in assay [17]; 102% in assay [18]. For the same molecule, the growth is 74.8% in [19] and 80.7% in assay [20].

For `COc1ccc(-c2nnc(SCc3ccc(O)c4ncccc34)o2)cc1`, the growth was 48.3% in assay [1]; 57.8% in assay [2]; 46.6% in assay [3]; 8.44% (active) in assay [4]; 56.4% in [5]; 23.6% in [6]. In addition, the growth in assay [7] is 32.1%; in assay [8], 69.8%; in assay [9], 15.7%; in [10], 28.1%; in assay [11], 45.8%; in assay [12] it was 9.32% (active). Besides, the growth in assay [13] was 35.1%; in assay [14], 88.4%; in [15], 24.5%; in assay [16], 51.7%; in [17], 43%; in assay [18], 21.6%. The growth in assay [19] is -0.148% (active); in assay [20], 16.9%.

With `O=[N+]([O-])c1ccc(-c2nnc(SCc3ccc(O)c4ncccc34)o2)cc1`, the growth in assay [1] is 25%; in [2] it was 27.3%; in assay [3] it was 17.1%; in assay [4], 7.09% (active); in assay [5] it was 29.2%; in assay [6] it was 12.6%. In addition, the growth is 22.9% in assay [7]; 27.7% in assay [8]; 19.2% in assay [9]; 25.1% in assay [10]; 45% in assay [11]; 15% in [12]. Further, the growth in [13] was 22%; in assay [14], 49%; in assay [15] it was 17.3%; in [16] it was 11.1%; in [17] it was 31.7%; in assay [18] it was 8.31% (active). The figures for the growth in [19] and in [20] were 2.14% (active) and 25.3%, respectively.

Consider `O=c1oc2ccc(-c3ccc(F)cc3F)cc2c(=O)n1-c1ccc(F)c(F)c1`, for which the growth was -14.3% (active) in [1]; 9.2% (active) in assay [2]; 2.02% (active) in assay [3]; -12.4% (active) in [4]; 10.8% in assay [5]; 2.6% (active) in assay [6]. Further, the growth in assay [7] is -15.4% (active); in [8] it was -42.6% (active); in assay [9], 16.4%; in assay [10], 6.43% (active); in assay [11], 27.5%; in assay [12] it was -19.1% (active). Also, the growth in assay [13] is 8.19% (active); in [14], 12.9%; in [15], 9.07% (active); in assay [16], 6.15% (active); in [17], 15.1%; in assay [18] it was 5.59% (active). Moreover, the growth in assay [19] was 1.72% (active); in assay [20], 3.65% (active).

With `CS(=O)(=O)c1ccc(-c2nn(-c3ccccc3)cc2/C=N/NC(=O)c2ccncc2)cc1`, the growth is 107% in [1]; 98.4% in assay [2]; 98.6% in assay [3]; 94.2% in [4]; 97.3% in assay [5]; 107% in [6]. For the same molecule, the growth is 93.9% in [7]; 113% in assay [8]; 102% in assay [9]; 97.2% in [10]; 87% in assay [11]; 115% in assay [12]. Also, the growth was 101% in assay [13]; 107% in [14]; 104% in assay [15]; 109% in assay [16]; 104% in assay [17]; 109% in assay [18]. Moreover, the growth in assay [19] was 108%; in [20], 94.7%.

Take `CCCC(=O)NC(c1cccnc1)c1ccc2c(C)ccnc2c1O` (stereo not given): the growth in assay [1] was 42.5%; in [2], 15.1%; in assay [3] it was 29.1%; in assay [4], 11.8%; in [5], 33.3%; in assay [6], 13.8%. Moreover, the growth is 19.2% in [7]; 37.8% in assay [8]; 4.51% (active) in assay [9]; 13.9% in assay [10]; 41.2% in [11]; 32.1% in assay [12]. The growth in [13] was 21.1%; in assay [14] it was 32.3%; in assay [15], 11.2%; in [16], 19.7%; in assay [17], 19.2%; in [18], 13.1%. The growth is 67.6% in assay [19] and 9.99% (active) in [20].
